Compounds without any hit were thinned out: in the full panel of roughly 79,000, 15% have a hit. Calls of active or inactive are those of the source. No stated cut-off is given here; in the data, active means growth inhibition above about 70%; inactive means the rest.
Experiments:
[1] = NCI Yeast Anticancer Drug Screen. Data for the rad50 strain (AID 155);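 further: 0% = growth of vehicle-only cultures of the same strain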; conditions: S. cerevisiae rad50 strain growth inhibition; at 50.0 µM; active compounds read high
How it was run: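 Cells are treated with compound, grown, and their growth is then scored against vehicle-only cultures of the same repair-deficient yeast strain.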

[2] = NCI Yeast Anticancer Drug Screen. Data for the mec2-1 strain (AID 157); conditions: S. cerevisiae mec2-1 strain, at 50.0 µM, active compounds read high
How it was run: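 Readout is yeast growth inhibition, normalised to vehicle-treated controls, in the mec2-1 strain exposed to compound.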

[3] = NCI Yeast Anticancer Drug Screen. Data for the sgs1 mgt1 strain (AID 161);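 further: 0% = growth of cultures given vehicle only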; conditions: S. cerevisiae sgs1 mgt1 strain, at 50.0 µM, active compounds read high
How it was run: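 Compounds are added to genetically altered yeast, and growth is compared with cultures given vehicle alone to give percent inhibition.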

[4] = NCI Yeast Anticancer Drug Screen. Data for the cln2 rad14 strain (AID 165);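 further: 0% = growth equal to vehicle treated cultures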; conditions: S. cerevisiae cln2 rad14 strain, at 50.0 µM, active compounds read high
How it was run: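 Relative to vehicle controls, growth inhibition of compound-treated cln2 rad14 yeast was recorded.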

[5] = NCI Yeast Anticancer Drug Screen. Data for the mlh1 rad18 strain (AID 175); conditions: S. cerevisiae mlh1 rad18 strain growth inhibition; at 50.0 µM; active compounds read high
How it was run: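 Test agents were incubated with a yeast strain of defined genotype (DNA damage repair defect). Inhibition of growth was derived by comparison with vehicle-exposed cultures.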

[6] = NCI Yeast Anticancer Drug Screen. Data for the bub3 strain (AID 167); conditions: S. cerevisiae bub3 mutant strain, at 50.0 µM, active compounds read high
How it was run: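 Part of a panel of yeast mutants defective in DNA damage repair or cell cycle regulation. Each strain is grown with compound, and inhibition is calculated relative to solvent-treated cultures.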

Measured: growth inhibition

NC(=O)c1nnc2cc(F)ccc2c1N
inactive: [1] 4.8% | [2] -3.45% | [3] 1.35% | [4] 0.4% | [5] -1.6%

NC(=S)NNC(=O)C(Cc1ccccc1)NC(=O)OCc1ccccc1 (stereo not given)
inactive: [1] 1.75% | [2] 17.7% | [3] 22.9% | [4] -7.6% | [5] 11.4%

NC(=O)c1ccc(=S)[nH]c1
inactive: [1] -8% | [2] -12.7% | [3] -7.55% | [4] -27.1% | [5] 14.7%

O=c1c(N2CCOCC2)c(N2CCOCC2)c1=O
inactive: [1] -21.6% | [2] -22.9% | [3] 0.25% | [4] 15.4% | [5] -1.1%

[Cl-].[Dy+3].[O-]/N=C(\c1ccccc1)c1ccccn1.[O-]/N=C(\c1ccccc1)c1ccccn1.[O-]/N=C(\c1ccccc1)c1ccccn1
inactive: [1] 27.4% | [2] 13.3% | [3] 20.2% | [4] 12.2% | [5] 25.1%

O=NC1C2CCC(C2)C1N=O.[Co].[c-]1[c-][c-][cH-][c-]1 (stereo not given)
inactive: [1] 9.4% | [2] 6.45% | [3] 4.7% | [4] 20.4% | [5] 27.9%

CCN(CC)CCCCCOC(=O)c1cccc(N)c1
inactive: [1] -5.8% | [2] 0.35% | [3] -16.6% | [4] -45.9% | [5] -10.1%

Clc1ccc2cn[nH]c2c1
inactive: [1] -50.4% | [2] -28.1% | [3] -23.2% | [4] 3.3% | [5] -9.3%

CCOC(=O)N1C/C(=C\c2ccccc2)C(=O)/C(=C/c2ccccc2)C1
inactive: [1] -6.85% | [2] 0.6% | [3] -12.3% | [4] 19.6%
active: [5] 72.2%

COc1ccc(/C(=N\NC(=O)C(N)=O)C(c2ccc(OC)cc2)C2(O)C(=O)Nc3c(Cl)cccc32)cc1 (stereo not given)
inactive: [1] -9.45% | [2] -15.4% | [3] -49.5% | [4] 32.5% | [5] -23.1%

CCOP(=O)(OCC)/C(=C\n1ccc(=O)[nH]c1=S)C(=O)OC
inactive: [1] -54.8% | [2] -54% | [3] -27.4% | [4] -8.6% | [5] -53.5%

COC(=O)C1C(c2ccccc2)C1(C#N)C#N (stereo not given)
inactive: [1] -42.5% | [2] 2.55% | [3] -1% | [4] -25.6% | [5] 3.3%

CC(C(=O)O)[C@H]1CC[C@H]2[C@@H]3CCC4=CC(=O)CC[C@]4(C)[C@H]3CC[C@]12C (stereo not given in full)
inactive: [1] -3.5% | [2] -5.7% | [3] 7.15% | [4] -46.9% | [5] -10.2%

COC1OC2COC(c3ccccc3)OC2C(OC(C)=O)C1OS(=O)(=O)c1ccc(C)cc1 (stereo not given)
inactive: [1] -2.7% | [2] 14.1% | [3] -5.35% | [4] 3.35% | [5] 28.8%

COC(=O)N/N=C/c1c[nH]c2ccccc12
inactive: [1] -5.15% | [2] -17.6% | [3] -9.65% | [4] -97% | [5] -24.6%

CC1(C)S[C@@H]2[C@H](NC(=O)C3(N)CCCCC3)C(=O)N2[C@H]1C(=O)O
inactive: [1] -11.8% | [2] -29.1% | [3] 7.85% | [4] -5.65% | [5] -11.8%

N#CCCC1C(C#N)C2CC1C1C3C=CC(C3)C21 (stereo not given)
inactive: [1] 9.1% | [2] 11.2% | [3] 30.5% | [6] -4.5% | [5] 26.2%

CCCCCCCCCCCCOC(=S)CCl
inactive: [1] -10.9% | [2] -10.7% | [3] 10.8% | [6] 4.55% | [5] 14.7%

COC(C)(C)C/C=C/C(C)=C/C=C/C(C)=C\C=C\C(C)=C\C=C\C=C(C)\C=C\C=C(C)\C=C\C=C(C)\C=C\CC(C)(C)OC
inactive: [1] -10.8% | [2] -1.65% | [3] -26.9% | [6] -12.2% | [5] -12.1%

CCCCC(CC)CCC(O)CC(C)C (stereo not given)
inactive: [1] -10.2% | [2] -11.3% | [3] 14.6% | [6] 13.8% | [5] 5.25%

Cc1ccc(C(=O)NC(C)C)cc1N=NN(C)C
inactive: [1] -34.2% | [2] -42.1% | [3] -46.9% | [6] -31.7% | [5] -32.2%

CCCCCCCCC(=O)c1c(OC)oc(C=O)cc1=O
inactive: [1] -0.5% | [2] -22.8% | [3] 31.8% | [6] -19.6% | [5] 4%

Cc1cccc(CBr)c1-c1c(C)cccc1CBr
inactive: [1] -19.2% | [2] 10.8% | [3] 10.1% | [6] 27.6% | [5] -0.65%

Oc1cccc2c1N1CCN2CC1
inactive: [1] -2.15% | [2] 2.55% | [3] 11.2% | [6] 9.6% | [5] 10.3%
